Values joined by “and” are separate entries in the source; they are usually repeats but may differ in a detail not shown here. Equal entries are not always repeated. Active and inactive are the calls of the source.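 How the source made its calls, unless noted: active means inhibition at or above 50% relative to wild type and mutant plate controls; inactive means inhibition below 50%.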

Assay [1] is described as follows: inhibitors of TNFa-induced NFkB p65 translocation, primary screen, imaging, HUVEC, MLSMR starter and 10KST1 sets (AID 438;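 active means inhibition above 20% together with a positive visual image hit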;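 further: compound added about 3h40 before a 20 min TNFalpha stimulation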;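 on inhibition: signal is the nuclear over cytoplasmic p65 intensity ratio per well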). The note with it: HUVEC TNFa-induced p65 nuclear translocation; cell count: measured here: nuclei count (cytotoxicity indicator), at 2.08 µM; inhibition: at 2 µM, stronger effect = higher value, 0% TNFa-plus-vehicle, 100% no-TNFa wells.
The nature of assay [2]: endothelial E-selectin expression blockers – imaging, HUVEC, immunofluorescence, MLSMR starter and 10KST1 sets, primary screen (AID 487;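 active means visually confirmed hit in the image check and inhibition above 20%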;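 on inhibition: signal is fraction of cell area covered by stained E-selectin grains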;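 on nuclei count: 100% = median nuclei count of all wells on the same plate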). The note with it: HUVEC TNFalpha-induced E-selectin immunofluorescence imaging, at 2 µM; inhibition: stronger effect = higher value; nuclei count: measured here: cell number, toxicity.
Assay [3] can be described thus: Primary imaging screen for DUSP6 inhibitors that restore phospho-Erk in transfected HeLa cells, chemical complementation (AID 609;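 active means compounds giving at least 50% inhibition in the cell-based MKP-3 phosphatase rescue imaging test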;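 on inhibition: phospho-Erk level distribution per well compared with pooled transfected vehicle control wells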). The note with it: HeLa MKP-3 transfected, phospho-Erk imaging KS statistic, at 10 µM, cells stimulated with TPA for 15 min.
The target of assay [4] is Dual specificity protein phosphatase 6 (Homo sapiens) (UniProt Q16828). The assay is described as above. The note with it: HeLa MKP-3 transfected, phospho-Erk imaging KS statistic; at 10 µM; stronger effect = higher value; cells stimulated with TPA for 15 min.
The target in assay [5] is Voltage-gated potassium channel subunit beta-2 (Rattus norvegicus) (UniProt P62483). The assay is described as follows: inhibitors of rat Kvbeta2 reductase activity – biochemical, NADPH fluorescence, primary screen (AID 622;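 active means fluorescence slope higher than the sample average by over 3 SD, cut at about -0.22 in these data, passing the limit was not always enough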;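 further: slope of raw intensity against log time taken from 70 to 1610 s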). The note with it: recombinant KvBeta, 4-cyanobenzaldehyde reduction, at 10 µM, stronger effect = higher value.
The target is the same in assay [6]. The assay is described as follows: enhancers of rat Kvbeta2 NADPH turnover – biochemical, NADPH fluorescence, primary screen (AID 623;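 active means NADPH fluorescence slope more negative than the mean of all samples by about 3 SD, 99.7% confidence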;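 further: fluorescence intensity change per second fitted from 20 to 320 s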). The note with it: Recombinant KvBeta, NADPH fluorescence decrease slope, 10 min; at 10 µM; stronger effect = lower value.
For assay [7], the target named is Alpha-2C adrenergic receptor (Homo sapiens) (UniProt P18825). The assay is described as follows: compounds altering alpha2C-coupled GIRK flux – cell-based, HEK293 alpha2C/GIRK1/2, thallium flux, primary screen (AID 624;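 active means fluorescence slope after compound addition differing from the mean of all screened samples at 99.7% confidence, in either direction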;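 further: slope of fluorescence ratio to pre-addition baseline per second over 15 to 24 s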). The note with it: thallium flux BTC fluorescence, at 10 µM, actives lie on both sides.
Assay [8] can be described thus: inhibitors of larval lipid processing in zebrafish, primary screen, whole organism, PED6 fluorescence, gall bladder and intestine (AID 686;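 active means a full or partial loss of lipid-probe fluorescence in the fish gall bladder, intestine or both, judged by eye; inactive means no fluorescence loss, or compound toxic to the fish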;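 further: larvae 5 to 7 days old with five fish per well; signal comes from phospholipase A2 cleavage of quenched PED6 carried via bile; overnight exposure to compound and PED6 before scoring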). The note with it: Zebrafish larvae PED6 lipid processing, fluorescence scoring; screened at 20 µM (by protocol).
A short description of assay [9]: loss of swimming-algae plug formation – whole organism, Chlamydomonas reinhardtii, WT vs cilia-less mutant, absorbance, 96-well, primary screen (AID 463189).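 Further: 0% = wild type cc124 cells in DMSO and 100% = ciliumless bld1 mutant cells.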 The note with it: Chlamydomonas reinhardtii gravitaxis, OD600 absorbance, 2 days; at 10 µM; stronger effect = higher value.
The nature of assay [10]: blockers of RIG-like receptor reporter activation – cell-based, Sendai virus stimulus, luciferase, 10K MLSCN set, TLR/RLR signaling modifier project, primary screen (AID 602276;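 active means inhibition at or above 50% at 10 µM; inactive means inhibition below 50%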;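 further: firefly luciferase from ISG56 promoter only with Renilla not read in this screen; 0% = Sendai virus plus DMSO and 100% = medium plus DMSO without virus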). The note with it: HEK293 RL24 IRF3 luciferase reporter, at 10 µM, stronger effect = higher value. For orientation: Reporter assays use an easily measured gene product as a stand-in for the process of interest.

Assay [11] can be described thus: TLR3 IRF3 reporter activation blockers – cell-based, poly I:C stimulus, luciferase, 10K MLSCN set, primary screen (AID 602277;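 active means inhibition of the reporter signal at or above 50%; inactive means inhibition below 50%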). The note with it: HEK293-TLR3 RL24 IRF3 luciferase reporter, at 10 µM, stronger effect = higher value.
Where [12] appears, read: measured here: cell density z-score.
Where [13] appears, read: measured here: nuclear c-Myc green intensity z-score.
The mark [14] stands for this setting: measured here: nuclear pErk red intensity z-score, stronger effect = higher value.

Dual specificity protein phosphatase 6 (Homo sapiens), sequence (Q16828 whole entry, looked up): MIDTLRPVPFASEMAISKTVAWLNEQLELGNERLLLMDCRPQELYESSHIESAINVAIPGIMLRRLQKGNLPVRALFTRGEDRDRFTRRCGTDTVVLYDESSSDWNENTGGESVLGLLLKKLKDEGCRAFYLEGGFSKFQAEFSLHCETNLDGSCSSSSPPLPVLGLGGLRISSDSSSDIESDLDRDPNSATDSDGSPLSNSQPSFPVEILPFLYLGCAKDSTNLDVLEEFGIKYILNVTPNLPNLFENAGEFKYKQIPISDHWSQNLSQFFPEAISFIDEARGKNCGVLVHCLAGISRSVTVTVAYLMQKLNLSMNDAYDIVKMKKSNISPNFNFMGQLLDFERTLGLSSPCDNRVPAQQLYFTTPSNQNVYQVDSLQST
Voltage-gated potassium channel subunit beta-2 (Rattus norvegicus), sequence (P62483 whole entry, looked up): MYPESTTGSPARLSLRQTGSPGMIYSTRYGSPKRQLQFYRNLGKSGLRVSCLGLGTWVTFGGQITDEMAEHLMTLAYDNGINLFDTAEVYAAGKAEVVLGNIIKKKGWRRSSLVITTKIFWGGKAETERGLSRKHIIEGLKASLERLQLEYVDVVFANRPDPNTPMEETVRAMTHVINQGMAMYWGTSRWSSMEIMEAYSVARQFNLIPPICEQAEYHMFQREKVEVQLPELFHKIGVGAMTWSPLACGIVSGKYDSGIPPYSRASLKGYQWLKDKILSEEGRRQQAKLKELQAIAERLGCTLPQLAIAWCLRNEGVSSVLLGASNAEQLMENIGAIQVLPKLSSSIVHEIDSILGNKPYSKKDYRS
Alpha-2C adrenergic receptor (Homo sapiens), sequence (P18825 whole entry, looked up): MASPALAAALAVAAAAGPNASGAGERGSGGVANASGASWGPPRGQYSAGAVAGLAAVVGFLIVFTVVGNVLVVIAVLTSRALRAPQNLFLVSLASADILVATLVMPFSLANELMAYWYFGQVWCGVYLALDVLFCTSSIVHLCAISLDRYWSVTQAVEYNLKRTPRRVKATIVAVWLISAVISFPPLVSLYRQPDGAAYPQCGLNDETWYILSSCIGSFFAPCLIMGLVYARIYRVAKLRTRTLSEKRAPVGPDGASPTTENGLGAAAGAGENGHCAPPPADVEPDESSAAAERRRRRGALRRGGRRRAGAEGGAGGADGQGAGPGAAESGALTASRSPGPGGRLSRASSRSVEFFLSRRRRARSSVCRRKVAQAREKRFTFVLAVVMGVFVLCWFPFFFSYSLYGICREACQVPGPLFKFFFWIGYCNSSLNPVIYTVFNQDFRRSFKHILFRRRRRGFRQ

With `O=C(O)c1cc(=O)c2c(OCC(O)COc3cccc4oc(C(=O)O)cc(=O)c34)cccc2o1`, the cell count in assay [1] was determined as 472. The inhibition (as a rule, the drop in the measured response relative to a control, in per cent) in assay [1] was -2.9% (inactive); in assay [2], -78.3% (inactive); in [4] it was 5.42% (inactive); in [9], -9.3% (inactive); in [10], 13.2% (inactive); in assay [11], 13.9% (inactive). Moreover, in assay [2], the nuclei count worked out at 106%. For the same compound, the z-score in [3] (setting [12]) is -1.42; in assay [3] (setting [13]) it was 1.02; in assay [3] (setting [14]), -0.69. Besides, in assay [5], the fluorescence slope is -0.505 (inactive). Also, the NADPH fluorescence slope in assay [6] is -6.1e-05 (inactive). Besides, the slope in [7] is 0.0051 (inactive). Besides, in [8], the call was inactive.
Regarding `C=CCOc1nc(-c2ccncc2)nc2ccccc12`, the cell count in assay [1] amounted to 345. The inhibition in assay [1] was 4.5% (inactive); in assay [2], -73.4% (inactive); in assay [4], 16.1% (inactive); in assay [9], 79.7% (active). Besides, the nuclei count in assay [2] worked out at 130%. For the same compound, the values for the z-score in assay [3] (setting [12]), in [3] (setting [13]) and in [3] (setting [14]) were 0.583, -0.0101 and -0.88, respectively. Also, the fluorescence slope in assay [5] was -0.491 (inactive). Moreover, the NADPH fluorescence slope in [6] is -3.3e-05 (inactive). Also, in assay [7], the slope was 0.00589 (inactive).
Consider `c1ccc(CN2CCN(c3nc(-c4ccccn4)nc4ccccc34)CC2)cc1`, for which the cell count in assay [1] amounted to 275. In addition, the inhibition in assay [1] is -1.9% (inactive); in [2], -134% (inactive); in assay [4], 20.2% (inactive); in [9] it was 130% (active). This compound also showed a nuclei count in assay [2] of 96.6%. In addition, the figures for the z-score in assay [3] (setting [12]), in assay [3] (setting [13]) and in assay [3] (setting [14]) were 0.978, -1.13 and -0.507, respectively. For the same compound, the fluorescence slope in assay [5] was -0.498 (inactive). The NADPH fluorescence slope in assay [6] was 4.9e-06 (inactive). The slope in [7] was 0.00604 (inactive).
For `C=C1C2(C(=O)Nc3nccs3)CCC(C2)C1(C)C` (stereo not drawn), the cell count in [1] is 357. In addition, the inhibition in [1] was -0.5% (inactive); in assay [2], -34.7% (inactive); in assay [4], -3.5% (inactive); in assay [9], 0.99% (inactive). The compound also showed a nuclei count in assay [2] of 138%. Further, the z-score in assay [3] (setting [12]) was -1.77; in assay [3] (setting [13]), 1.86; in assay [3] (setting [14]), 0.223. Moreover, in assay [5], the fluorescence slope is -0.4 (inactive). The NADPH fluorescence slope in assay [6] was -0.000131 (inactive). In addition, in [7], the slope was 0.00676 (inactive).
With `CCOC(=O)N1CCN(/C=C(\C#N)c2nc3ccccc3s2)CC1`, the cell count in [1] stood at 357. For the same compound, the inhibition in assay [1] is -3.2% (inactive); in assay [2], -5.3% (inactive); in assay [4], 7.01% (inactive); in [9] it was -8.84% (inactive). Also, the nuclei count in [2] turned out to be 136%. Moreover, the z-score is 1.93 in assay [3] (setting [12]), 0.746 in [3] (setting [13]) and -0.877 in [3] (setting [14]). In addition, the fluorescence slope in [5] was -0.404 (inactive). In addition, the NADPH fluorescence slope in [6] is -0.000116 (inactive). In assay [7], the slope is 0.0139 (inactive).
As for `CC[N+](C)(C)Cc1ccccc1Br`, the cell count in [1] amounted to 649. Further, the inhibition in assay [1] was -4.5% (inactive); in assay [2] it was -101% (inactive); in assay [4], 11.3% (inactive); in [9] it was 3.29% (inactive) and 10.5% (inactive); in assay [10], 19.3% (inactive); in assay [11], 30.2% (inactive). For the same compound, the nuclei count in assay [2] was 123%. Further, the values for the z-score in assay [3] (setting [12]), in assay [3] (setting [13]) and in assay [3] (setting [14]) were -1.09, -0.375 and 0.336, respectively. Moreover, in assay [5], the fluorescence slope is -0.502 (inactive). The NADPH fluorescence slope in [6] is 1.7e-05 (inactive). Moreover, in [7], the slope was 0.00416 (inactive). The result in [8] was inactive.
Regarding `COc1cccc(C2C(C(=O)c3cccs3)=C(O)C(=O)N2c2cc(C)on2)c1` (stereo not drawn), in assay [1], the cell count is 316. The inhibition in assay [1] was -1.9% (inactive); in [2], -91.3% (inactive); in [4] it was -7.01% (inactive); in assay [9] it was -2.3% (inactive). In [2], this compound yielded a nuclei count of 148%. The z-score in assay [3] (setting [12]) was -0.295; in assay [3] (setting [13]), -1.2; in [3] (setting [14]), 1.95. Besides, the fluorescence slope in [5] was -0.427 (inactive). Moreover, the NADPH fluorescence slope in assay [6] is -0.000129 (inactive). Besides, the slope in assay [7] is 0.00539 (inactive).
Regarding `Cc1ccc2nc(NCc3ccccc3)[nH]c2c1`, the cell count in assay [1] was 360. Besides, the inhibition is -2.3% (inactive) in [1], -217% (inactive) in assay [2], -14% (inactive) in assay [4] and 24.8% (inactive) in assay [9]. Further, in assay [2], the nuclei count stood at 171%. Also, the z-score in assay [3] (setting [12]) is -0.018; in assay [3] (setting [13]), -0.878; in assay [3] (setting [14]) it was 0.83. Besides, the fluorescence slope in [5] is -0.447 (inactive). The NADPH fluorescence slope in assay [6] was -0.00018 (inactive). The slope in [7] was 0.00328 (inactive).
As to `Cc1ccc(N2C(=O)C3ON(c4ccccc4)C(c4ccncc4)C3C2=O)c(C)c1` (stereo not drawn), the cell count in [1] was 326. The inhibition is -7.9% (inactive) in assay [1], -152% (inactive) in [2], -12.3% (inactive) in [4] and 0.697% (inactive) in [9]. In addition, the nuclei count in [2] worked out at 164%. The z-score in [3] (setting [12]) is 0.138; in [3] (setting [13]), -0.827; in assay [3] (setting [14]), -0.00414. Besides, in assay [5], the fluorescence slope is -0.437 (inactive). Further, the NADPH fluorescence slope in [6] is -0.000117 (inactive). The slope in assay [7] was 0.00457 (inactive).
On to `N#C/C(=C\N1CCN(Cc2ccc3c(c2)OCO3)CC1)c1nc2ccccc2s1`, for which, in assay [1], the cell count came out at 359. The inhibition in assay [1] was -3.7% (inactive); in assay [2], -122% (inactive); in assay [4], -14% (inactive); in [9], 100% (active). In assay [2], this compound returned a nuclei count of 170%. Also, the z-score is -0.883 in [3] (setting [12]), 0.284 in [3] (setting [13]) and 0.578 in assay [3] (setting [14]). The fluorescence slope in assay [5] was -0.428 (inactive). The NADPH fluorescence slope in assay [6] was -0.000152 (inactive). Moreover, the slope in [7] is 0.00144 (inactive).
For `Cc1ccc(N2C(=O)C3ON(c4ccccc4)C(c4ccncc4)C3C2=O)cc1` (stereo not drawn), the cell count in [1] was 381. The inhibition was 1.9% (inactive) in [1], -70.5% (inactive) in assay [2], -8.76% (inactive) in assay [4] and 12.5% (inactive) in [9]. The compound also showed a nuclei count in assay [2] of 142%. For the same compound, the z-score in assay [3] (setting [12]) was -0.368; in assay [3] (setting [13]), -0.198; in assay [3] (setting [14]), 0.0354. For the same compound, the fluorescence slope in assay [5] is -0.416 (inactive). Further, in [6], the NADPH fluorescence slope is -0.000456 (active). For the same compound, in assay [7], the slope was 0.0052 (inactive).
As to `CC1(C)S[C@@H]2[C@H](NC(=O)[C@H](C(=O)O)c3ccsc3)C(=O)N2[C@H]1C(=O)O`, the cell count in assay [1] is 519. Also, the inhibition in assay [1] is -8.9% (inactive); in [2] it was -44% (inactive); in assay [4], 7.39% (inactive); in [9], 11.7% (inactive); in assay [10] it was 12.3% (inactive); in assay [11], 36.3% (inactive). Moreover, the nuclei count in assay [2] came to 99.7%. The z-score in assay [3] (setting [12]) was -1.03; in assay [3] (setting [13]), -0.916; in assay [3] (setting [14]), 0.566. In assay [5], the fluorescence slope is -0.44 (inactive). Further, the NADPH fluorescence slope in assay [6] was -4.7e-05 (inactive). The slope in [7] was 0.00461 (inactive). For the same compound, the compound was called inactive in [8].
As for `CC(C)Cc1ccc(C(C)C(=O)O)cc1` (stereo not drawn), in assay [1], the cell count is 604. In addition, the inhibition is -0.8% (inactive) in assay [1]; -67.2% (inactive) in [2]; -0.828% (inactive) in [4]; 1.82% (inactive) and -1.73% (inactive) in [9]; -8.48% (inactive) in [10]; -4.09% (inactive) in [11]. In assay [2], this compound showed a nuclei count of 132%. Further, the z-score in assay [3] (setting [12]) is -0.577; in [3] (setting [13]), -0.145; in [3] (setting [14]), 0.0811. The fluorescence slope in assay [5] was -0.469 (inactive). For the same compound, in assay [6], the NADPH fluorescence slope is -4.6e-05 (inactive). Besides, in [7], the slope was 0.00562 (inactive). Besides, the outcome in [8] was inactive.

The values above are taken from PubChem BioAssay.
